Molecules are shown by their SMILES. Activity calls are given as the source filed them. The rule behind the calls is not given here.

For this assay, the target named is Pantothenate synthetase (Mycobacterium tuberculosis (strain ATCC 25618 / H37Rv)) (UniProt P9WIL5). In words: Recombinant Mtb pantothenate synthetase (PanC) inhibitors, coupled enzyme, confirmatory (AID 375).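 Note: 0% = full reaction with vehicle and 100% = no enzyme background.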 The following applies: coupled enzyme assay; at 10 µM, stronger effect = higher value.
Chain of Pantothenate synthetase (Mycobacterium tuberculosis (strain ATCC 25618 / H37Rv)) (P9WIL5 whole entry, looked up): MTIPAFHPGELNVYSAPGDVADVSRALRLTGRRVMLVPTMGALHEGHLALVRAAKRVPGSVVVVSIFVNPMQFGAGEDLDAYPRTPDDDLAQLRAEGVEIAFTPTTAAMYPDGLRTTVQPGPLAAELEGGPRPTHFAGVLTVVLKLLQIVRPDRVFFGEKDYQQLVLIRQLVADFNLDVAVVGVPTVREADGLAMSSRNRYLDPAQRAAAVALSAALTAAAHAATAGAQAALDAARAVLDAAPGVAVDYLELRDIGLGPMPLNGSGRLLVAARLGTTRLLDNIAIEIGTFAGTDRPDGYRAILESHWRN
A word on the inhibition: it is the percentage by which the read-out fell short of the control. As to `Cn1c2ccc(F)cc2c2ncn(CCN3CCOCC3)c(=O)c21`, the inhibition was 6% (inactive). On to `CCN(CC)CCn1c(=N)n(CCO)c2ccccc21`, for which the inhibition is 0% (inactive). The value for `CCOC(=O)C1C(=O)NC(SCC(=O)Nc2nccs2)=C(C#N)C1c1ccccc1OCC` (stereo not given) was 0% (inactive).

For `CN1CCN(CC#CCC(O)(c2ccccc2)C2CCCC2)CC1` (stereo not given), the inhibition is 0% (inactive).

`Brc1ccc(C2=Nn3c(nnc3-c3ccncc3)SC2)cc1`: the inhibition is 0% (inactive). With `CCN(Cc1nc2cc(OC)c(OC)cc2c(=O)[nH]1)C(=O)c1ccc(S(=O)(=O)N(C)C)cc1` the figure was 0% (inactive). In the case of `CS(=O)(=O)C1=C(O)C(=O)N(c2ccccc2)C1c1ccccc1` (stereo not given), the inhibition is 5% (inactive). `CCOC(=O)N1CCC(NC(=O)Cn2ncc3c4ccccc4n(C)c3c2=O)CC1`: the inhibition is 5% (inactive). `COCCCn1nnnc1SCC(=O)Nc1nc(C)c(C)s1`: the inhibition is 0% (inactive). As for `COc1ccc(CCN(C)CCCC(C#N)(c2ccc(OC)c(OC)c2)C(C)C)cc1OC` (stereo not given), the inhibition is 0% (inactive). The value for `CCNC(=O)Cn1cnc2c1c(=O)n(C)c(=O)n2C` was 0% (inactive); that for `O=C1c2ccccc2C(Nc2ccc(F)c(Cl)c2)N1Cc1ccco1` (stereo not given) was 3% (inactive).

For `c1ccc(Oc2ccc(-n3cnnn3)cc2)cc1`, the inhibition is 3% (inactive). With `Cc1cc(C(=O)NCCCN2CCN(C3CCCCC3)CC2)n(-c2ccccc2)n1` the figure was 4% (inactive); with `COc1ccc(-n2nc3cc(C)c(N)c(Br)c3n2)cc1`, 0% (inactive); with `O=C(CN1CCN(Cc2ccc3c(c2)OCO3)CC1)N1CCc2[nH]c3ccc(F)cc3c2C1`, 0% (inactive).

As to `C=CCn1c(-c2cccs2)nc2nc3ccccc3nc21`, the inhibition was 0% (inactive).

For the compound `Cc1cc(NC(=O)COc2cccc3cccnc23)no1`, the inhibition is 6% (inactive).

For `Cc1nc2ncnn2c(N2CCC(C(=O)NC3CCCC3)CC2)c1Cc1ccccc1`, the inhibition was 1% (inactive). With `Cc1cc(C)n(-c2nc3c(c(=O)[nH]c(=O)n3C)n2Cc2ccc(F)cc2)n1` the figure was 0% (inactive).

Regarding `CNCCC(Oc1ccc(C(F)(F)F)cc1)c1ccccc1` (stereo not given), the inhibition was 4% (inactive). Consider `Cc1ccc(-c2nc(CS(=O)CC(=O)NCCN(CC(C)C)CC(C)C)c(C)o2)cc1` (stereo not given), for which the inhibition was 4% (inactive). With `CCNS(=O)(=O)c1ccc(S(=O)(=O)N(Cc2ccccn2)C2CCCCC2)cc1`, the inhibition is 1% (inactive). With `COC(=O)c1ccnc(/C=N/O)c1` the figure was 6% (inactive); with `COC(=O)c1[nH]c2ccc(C)cc2c1NC(=O)CN1CCN(C(=O)c2ccccc2)CC1`, 4% (inactive); with `CCCCc1cc2c(c(NC(C)=O)n1)c(=O)oc1ccccc12`, 0% (inactive).

Regarding `Cc1ccc(CCNC(=O)C2CCN(S(=O)(=O)c3cccc4nsnc34)CC2)cc1`, the inhibition was 6% (inactive). With `CCN(CCCNC(=O)c1cn(CC)c2ccc(S(=O)(=O)N(C)C)cc2c1=O)c1cccc(C)c1` the figure was 7% (inactive); with `Cc1nn(-c2ccc(F)cc2)c(C)c1NS(=O)(=O)c1ccc(Cl)cc1`, 11% (inactive); with `CN(C)c1ccc(/C(=N\O)c2ccccc2)cc1`, 0% (inactive).

In the case of `Cc1cccc(NC(=O)CSc2nnc(-c3cc(C)n(-c4ccccc4)c3C)o2)c1C`, the inhibition was 0% (inactive).

Regarding `COC(=O)c1cc(=O)n2c(-c3ccc(OC)cc3)csc2n1`, the inhibition is 3% (inactive). The value for `Cn1c(=O)c2c(nc(CN3CCCCC3)n2CCCc2ccccc2)n(C)c1=O` was 2% (inactive); that for `CC(C)Cc1nc(S(=O)(=O)c2ccc(Cl)cc2)c(N2CCOCC2)o1` was 0% (inactive); that for `Cc1ccc(S(=O)(=O)N(CC(=O)N2CCC(C(N)=O)CC2)Cc2ccc(F)cc2)cc1` was 0% (inactive). As to `O=C(C1CCN(C2CC(=O)N(c3ccc(F)cc3)C2=O)CC1)N1CCOCC1` (stereo not given), the inhibition was 0% (inactive).

With `O=S(=O)(c1ccc(Oc2ccc(-c3nnco3)cc2)nc1)N1CCC(Cc2ccccc2)CC1`, the inhibition was 0% (inactive).

As for `CCOC(=O)CSc1nnc(CNC(=O)c2cccs2)n1-c1cc(OC)ccc1OC`, the inhibition is 1% (inactive).

For `COc1ccc2nc(SCC(=O)NC(C)C)[nH]c2c1`, the inhibition was 0% (inactive). The value for `CCOc1ccc(Oc2nc(Nc3ccc(C)cc3)nc(N(C)C)n2)nn1` was 0% (inactive).
